Rows were chosen to be rich in hits. Some 2.2% of all compounds tested hit in one or more screens of this group.
dFosB activator: mouse delta FosB homodimer activation | P13346 | purified delta FosB, TAMRA-CDK5 oligo fluorescence polarization; percent of positive-control signal above neutral wells | activation, % at 25 µM | actives 0.99% (n = 340,000);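 active = mean activation above about 17%, with every replicate also reaching it, limit read from the data, passing the limit was not always enough; inconclusive = only one of the two conditions met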
Target sequence (P13346 whole entry, looked up): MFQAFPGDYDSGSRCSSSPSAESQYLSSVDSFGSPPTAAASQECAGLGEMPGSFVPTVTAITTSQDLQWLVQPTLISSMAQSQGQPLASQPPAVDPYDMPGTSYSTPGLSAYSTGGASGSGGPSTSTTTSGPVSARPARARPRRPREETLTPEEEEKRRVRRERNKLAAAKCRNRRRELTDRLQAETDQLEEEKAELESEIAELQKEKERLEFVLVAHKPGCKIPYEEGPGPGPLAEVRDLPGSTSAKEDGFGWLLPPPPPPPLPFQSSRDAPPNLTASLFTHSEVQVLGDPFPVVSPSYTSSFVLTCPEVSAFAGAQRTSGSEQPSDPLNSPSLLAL
EBNA-1 inhibitor: blocks EBNA-1 binding to DNA; inhibition, % at 14.8 µM; EBNA-1 DNA binding, fluorescence polarization; actives 0.34% (n = 300,000); AID 1950; in the data active = inhibition above about 28%
PolyA inh: yeast polyadenylation inhibition; S. cerevisiae SKY197-pL101 polyadenylation reporter, beta-gal luminescence; efflux-impaired pdr1/pdr3 knockout yeast; score 100 = 6 SD above DMSO; activity score, % at 12 µM; actives 0.02% (n = 300,000); AID 1875;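 active = lowest replicate activity score at least 50, where 100 means six control SD above control mean; inconclusive = lowest score under 50 but half or more replicates reach 50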;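 note: yeast exposed to compound for 9 h at 30 °C; higher score means more reporter readthrough which indicates perturbed polyadenylation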
NALP1 inh: NALP1 inhibition | S. cerevisiae NALP1/ASC/caspase-1 growth, X-gal OD620, 72 h | inhibition, % at 10 µM | actives 0.61% (n = 280,000); in the data active = inhibition mostly above about 24%, no sharp cut-off; inactive = mostly below about 32%
NALP3 yeast inh: NALP3 inhibition in yeast | actives 0.39% (n = 330,000) | Yeast reconstituted NLRP3/ASC/caspase-1, beta-gal luminescence, 24 h | AID 2825 | inhibition, % at 10 µM;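 active = inhibition of 50% or more; inactive = inhibition below 50%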;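 note: plate controls were induced DMSO wells for no effect and uninduced yeast grown without galactose for full effect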
ZTA DNA inh: blocks Epstein-Barr virus ZTA, an EBNA-1 counter-screen; P03206; ZTA-DNA binding, fluorescence polarization; inhibition, % at 11 µM; actives 0.15% (n = 320,000); AID 2234; in the data active = inhibition above about 33%
Target sequence (P03206 whole entry, looked up): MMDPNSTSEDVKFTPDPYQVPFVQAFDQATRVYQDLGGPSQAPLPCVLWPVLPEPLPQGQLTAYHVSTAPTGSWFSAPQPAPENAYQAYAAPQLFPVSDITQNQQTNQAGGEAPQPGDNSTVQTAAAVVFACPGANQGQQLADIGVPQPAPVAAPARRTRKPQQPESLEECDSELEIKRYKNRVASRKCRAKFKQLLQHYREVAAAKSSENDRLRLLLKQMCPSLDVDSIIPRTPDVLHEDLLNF
EBNA-1 confirm: EBNA-1 (EBV) inhibition, confirmation. shares compounds with EBNA-1 inhibitor. Recombinant EBNA-1 DBD, Cy5-DNA fluorescence polarization. inhibition, % at 14.8 µM. actives 35% (n = 830). AID 2292;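 active = mean inhibition across replicates above a set limit taken from the earlier primary screen, cut at about 28% in these data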;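 note: plate controls were EBNA-1 protein with DMSO for no effect and wells lacking EBNA-1 for full effect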
ZTA counter trip: counter-screen for EBNA-1 inhibitors: Epstein-Barr virus ZTA inhibitors, triplicate; 830 tested, under 10 active; shares compounds with EBNA-1 inhibitor; inhibition, % at 11.1 µM; Zta-ZRE DNA binding, Cy5 fluorescence polarization; AID 2328;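 active = mean inhibition over triplicates above a set limit taken from the primary EBNA-1 screen, cut at about 37% in these data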;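 note: purified full length Zta protein with Cy5 labeled ZRE DNA probe; 0% = Zta with DMSO and 100% = wells lacking Zta protein; inhibitors lower polarization by freeing the labeled DNA probe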
* marks the source's active call; other numbers are inactive results; ? = inconclusive; . = no result given.

SMILES	dFosB activator	EBNA-1 inhibitor	PolyA inh	NALP1 inh	NALP3 yeast inh	ZTA DNA inh	EBNA-1 confirm	ZTA counter trip
O=C(NCc1ccc2c(c1)OCO2)C1CCN(S(=O)(=O)c2ccc(F)cc2)CC1	-3	3	20	13	10	21	.	.
O=C(NCc1ccc(-c2nc3ccccc3s2)cc1)c1cc2ccccc2o1	-7	28*	-22	19	12	3	3	5
COc1ccc(Cc2c(C)nc(N)nc2Cl)cc1	-10	-7	5	16	7	17	.	.
NNC(=O)Nc1cccc(C(F)(F)F)c1	-4	-7	-1	-1	17	-14	.	.
Cc1cc(C)c2c(-n3cccc3)c(C(=O)NNS(=O)(=O)c3ccc(Cl)cc3)sc2n1	-2	30*	-8	-5	4	3	2	1
CC1=CC2=NC(=O)/C(=C\c3ccc(-c4cccc(Cl)c4)o3)C(=N)N2O1	-8	29*	-4	11	14	10	2	7
Cc1nn(-c2ccccc2)c2sc(C(=O)OCn3nnc4ccccc4c3=O)cc12	-18	35*	10	21	7	-23	-3	-4
O=C(CCCN1C(=O)S/C(=C/C=C/c2ccccc2)C1=O)Nc1ccc(C(=O)O)cc1	-17	9	24	-2	10	0	.	.
COc1ccc(OC)c(CCNC(=O)CN2C(=O)CCSc3ccccc32)c1	0	13	-3	14	20	9	.	.
COc1ccc(Cc2c(Cl)ncnc2Cl)cc1	-6	33*	-11	14	5	12	-9	-11
CCCc1cc(=O)oc2cc(C)cc(OC(C)C(=O)NCCCn3ccnc3)c12 (centres undefined)	-7	-3	-13	9	-6	3	.	.
COC(=O)Cc1c(C)c2ccc(OC3CCCCC3=O)c(C)c2oc1=O (centres undefined)	0	125*	-12	2	16	24	-1	-4
CCCN(CC(=O)Nc1ccccc1C)C(=O)c1ccc(NC2CC2)c([N+](=O)[O-])c1	-7	6	-6	.	7	7	.	.
O=c1[nH]c(CSc2nc3ccccc3[nH]2)nc2c1cnn2-c1ccccc1	-19	-1	-1	-2	-3	-17	.	.
O=C(c1ccc(CN2CCc3ccccc3C2)cc1)N1CCc2ccccc2C1	-2	38*	12	-8	23	2	-16	-5
Cc1cc(=O)[nH]c2c1c(C)nn2-c1ccccc1	3	1	-4	14	3	9	.	.
NS(=O)(=O)c1ccc(NC(=O)/C=C/c2cccs2)cc1	8	55*	14	.	12	0	1	0
O=c1c2cc(N3CCOCC3)ccc2[nH]c(=S)n1Cc1cccc(Cl)c1	2	30*	-10	14	20	1	7	7
CCOC(=O)c1sc(N2C(=O)C(O)=C(C(=O)c3ccc(C)o3)C2c2cccc([N+](=O)[O-])c2)nc1C (centres undefined)	0	33*	11	5	.	23	17	-20
O=C(NNC(=O)C1CCN(S(=O)(=O)c2ccc(Cl)cc2)CC1)c1ccc(S(=O)(=O)N2CCCCC2)cc1	4	31*	8	24	-4	30	18	-7
COc1ccc(C(=O)COC(=O)c2ccc(NC(=O)c3ccccc3)cc2)cc1	?	29*	-7	-4	10	13	-9	7
NS(=O)(=O)c1ccc(NC(=S)Nc2ccn(Cc3cccc4ccccc34)n2)cc1	6	29*	13	-3	17	-1	34*	-4
O=C(CCN1C(=O)/C(=C/c2ccc(Cl)cc2)SC1=S)NC1C=CS(=O)(=O)C1 (centres undefined)	-7	4	-1	17	-2	4	.	.
COC(=O)C1CSC(C(=O)OC)N1C(=O)Nc1ccccc1 (centres undefined)	-1	55*	-19	21	7	8	-10	-3
CCN(CC)S(=O)(=O)c1ccc(NC(=O)CSc2nnc(-c3ccc(F)cc3)o2)cc1	-2	-1	7	-2	1	-7	.	.
SMILES	dFosB activator	EBNA-1 inhibitor	PolyA inh	NALP1 inh	NALP3 yeast inh	ZTA DNA inh	EBNA-1 confirm	ZTA counter trip
CC1CCN(S(=O)(=O)c2cn(CC(=O)Nc3cccc(C#N)c3)cn2)CC1	-1	-1	10	5	-1	0	.	.
CC(NC(=O)COc1ccc(/C=N/NC(=O)C(=O)Nc2ccccc2Br)cc1)c1ccccc1 (centres undefined)	-3	34*	5	1	8	-10	50*	9
CCCCn1c(N)c(N(CCC(C)C)C(=O)C2CC(=O)N(c3ccc4c(c3)OCCO4)C2)c(=O)[nH]c1=O (centres undefined)	0	12	16	-2	13	12	.	.
CNC(=S)N/N=C/c1ccc(OCC(=O)Nc2c(C)cc(C)cc2C)c(OC)c1	2	6	12	23	15	23	.	.
COC(=O)c1cn(NC(=O)Cc2ccc(Cl)c(Cl)c2)c(=O)c2ccccc12	-4	44*	-3	25	11	-4	25	-8
CN(C)S(=O)(=O)c1cccc(COc2ncnc3c(Cl)cc(Cl)cc23)c1	-13	-10	-3	18	12	-2	.	.
CCOc1ccc(NC(=O)CC(=O)Nc2ccc(OCC)cc2)cc1	-7	42*	3	0	3	0	4	-4
CC(C)C(NC(=O)C1CC(=O)N(Cc2ccccc2)C1)c1nc2ccccc2[nH]1 (centres undefined)	-5	.	.	.	7	.	.	.
Cc1ccc(NC(=O)Cn2nnc(C(=O)NCc3ccccc3)c2N)cc1C	-1	10	-2	2	8	-15	.	.
CC(=O)c1ccc(NC(=O)C(C)Sc2nnc(-c3ccncc3)n2C2CC2)cc1 (centres undefined)	1	.	.	.	-4	.	.	.
O=C(Nc1cc(Cl)cc(Cl)c1)c1ccc(Cn2c(=O)[nH]c3ccsc3c2=O)cc1	11	36*	2	14	-5	-2	29*	-5
Cc1nn(C)c(C(=O)N/N=C/c2ccc(-c3ccccc3)cc2)c1Cl	6	37*	-35	-4	11	6	28*	25
CCC(=O)NC(=S)Nc1ccc(NC(=O)COc2ccc(Cl)c(C)c2)cc1	-13	14	-1	25	0	10	.	.
CC1(c2ccccc2)NC(=O)N(CCN2C(=O)c3ccccc3C2=O)C1=O (centres undefined)	-9	59*	8	16	9	0	1	-1
COc1cccc(Cn2c(=S)[nH]c3ccc(N4CCOCC4)cc3c2=O)c1	-3	29*	8	-2	9	-4	8	-11

Screening results as filed in PubChem.
